Assay outcomes deposited in PubChem BioAssay by several laboratories.
3CLpro inhibitor: SARS-CoV 3CLpro protease inhibition; inhibition, % at 6 µM; P0C6X7; recombinant SARS-CoV 3CLpro, quenched FRET peptide cleavage; 290,000 tested, 0.14% active; in the data active = inhibition above about 12%
BoNT F protease: inhibitors of Botulinum neurotoxin F light chain protease | Multiplex microsphere protease cleavage assay, flow cytometry | inhibition, % at 10 µM | 360,000 tested, 0.22% active | AID 588497; in the data active = inhibition above about 35%, passing the limit was not always enough; inconclusive = no clear call, values can overlap the other calls; note: plate controls were buffer without enzyme for full effect and enzyme alone for no effect
BoNT A protease: BoNT A light chain protease inhibition; 360,000 tested, 0.17% active; multiplex microsphere protease substrate cleavage, flow cytometry; inhibition, % at 10 µM; AID 588499; note: plate controls were buffer without enzyme for full effect and enzyme alone for no effect
BJeLR viability: kills HRASV12-expressing BJeLR cells; BJeLR (HRASV12) viability, CellTiter-Glo ATP luminescence, 48 h; inhibition, % (concentration not given with the values); 300,000 tested, 0.17% active; in the data active = inhibition above about 50%; inconclusive = no clear call, values can overlap the other calls
Anthrax LF inh2: anthrax lethal factor protease inhibition | inhibition, % at 10 µM | 360,000 tested, 0.12% active | P15917 | multiplex microsphere protease cleavage assay, LF; note: plate controls were buffer without enzyme for full effect and enzyme alone for no effect
Bead autofluor: flagged as autofluorescent in microsphere protease counterscreen; compound autofluorescence counterscreen, microsphere flow cytometry; active compounds read high; fluorescence intensity (test concentration not listed); 360,000 tested, 3.1% active; in the data active = fluorescence intensity above about 16000; inconclusive = no clear call, values can overlap the other calls
Active calls of the source: *; u = inconclusive; x = not tested or not shown. Most compounds without a hit are left out; they make up all but 3.6% or so of the library. Cut-off read from the data, not from the text of the source, unless noted: active = inhibition above about 30%; inconclusive = no clear call, values can overlap the other calls; inactive = below that.

SMILES | 3CLpro inhibitor | BoNT F protease | BoNT A protease | BJeLR viability | Anthrax LF inh2 | Bead autofluor
Cn1c(SCC(=O)c2ccccc2)nnc1-c1ccc(O)cc1 | 3 | 3 | 1 | -4 | 1 | 20320*
Cc1nc2c(oc3ccccc32)c(=O)o1 | 2 | -3 | 0 | -7 | -3 | 16908*
Cn1c(=O)c(N)c2c3c(c(Br)ccc31)C(=O)c1ccccc1-2 | -3 | -1 | 38* | -1 | 19 | 3760
CC1CCC(NC(=O)CCS(=O)(=O)c2ccc3c(c2)NC(=O)C(C)S3)CC1 (stereo unspecified) | -7 | -1 | 0 | 1 | 0 | 5658
COCCn1c(SCC(=O)NCc2ccccc2)nc2ccccc21 | 2 | -18 | 0 | -7 | 16 | 3027
CN1CCN(C(=O)CCCOc2ccc(Cl)cc2Cl)CC1 | -2 | -6 | -3 | -9 | -3 | 17214*
C[C@H](CO)N1C[C@H](C)[C@@H](CN(C)Cc2ccncc2)Oc2c(NC(=O)C3CC3)cccc2C1=O | x | -1 | 0 | x | 10 | 3851
Cc1ccc(C(=O)Nc2c(C)n(C)n(-c3ccccc3)c2=O)cc1S(=O)(=O)N1CCOCC1 | 2 | 4 | 1 | -4 | 0 | 2306
CC(C)C(=O)Nc1cccc(COc2ccccc2CN(Cc2ccccc2)C(=O)OC(C)(C)C)c1 | x | -4 | 0 | x | 4 | 3614
O=C(CN1CCN(CCN2C(=O)c3cccc4cccc(c34)C2=O)CC1)c1ccc(Cl)cc1 | 3 | x | x | x | x | x
CC(C)CNS(=O)(=O)c1ccc(CCC(=O)N2CCN(Cc3ccc4c(c3)OCO4)CC2)cc1 | 0 | x | x | 3 | x | x
C1CCC(n2nnnc2CN2CCCC2)CC1 | -6 | -3 | -1 | -3 | 0 | 23839*
Cc1noc(NS(=O)(=O)c2ccc(NC(=O)COc3ccccc3)cc2)c1C | 0 | 2 | 3 | 4 | -1 | 22340*
CSc1cnc2c(=O)[nH]c(=O)n(C)c2n1 | -3 | 25 | 2 | -1 | 0 | 2143
O=C(COc1ccc(Cl)cc1)Nc1nc(-c2ccc(S(=O)(=O)N3CCOCC3)cc2)cs1 | 2 | 0 | u | 1 | -2 | 22761*
CCN(CC)CCOC(=O)C1(c2ccccc2)CCCC1 | 2 | -6 | -1 | -6 | -2 | 10889
CC1(C)Cc2ccccc2-c2nnc(-c3ccccc3)n21 | 2 | 1 | 2 | 2 | 3 | 22143*
Cc1cccc(-n2nnnc2SCC(=O)c2cc(C)n(Cc3ccco3)c2C)c1 | -6 | 0 | u | 0 | 0 | 22516*
CCc1c(C)nc2ncnn2c1Nc1ccc(C)cc1 | 0 | -38 | -2 | -3 | -2 | 3741
O=C(Nc1ccccc1C(=O)NCc1ccco1)c1ccco1 | -4 | -4 | -2 | -8 | -1 | 17328*
Cc1cc(OCC(=O)Nc2c(C(C)C)cccc2C(C)C)no1 | x | -7 | 2 | x | -3 | 5687
Cc1cccc(NC(=O)[C@@H]2CCCN2C(=O)OC(C)(C)C)c1C | 0 | -5 | -4 | -8 | -16 | 3362
CCC(C)(C)NC(=O)C(c1ccc(C)cc1)N(CC1CCCO1)C(=O)CCC(=O)Nc1ccccn1 (stereo unspecified) | 1 | -9 | -4 | -7 | 4 | 3852
CC(C)(C)c1ccccc1OCC(=O)NCCC(=O)O | 4 | -4 | -3 | -4 | -1 | 24308*
O=C(CCCn1c(SCC(=O)Nc2ccccc2C(F)(F)F)nc2ccccc2c1=O)NCC1CCCO1 (stereo unspecified) | -3 | 5 | 3 | -2 | 0 | 5334
SMILES | 3CLpro inhibitor | BoNT F protease | BoNT A protease | BJeLR viability | Anthrax LF inh2 | Bead autofluor
O=C(c1cnn2ccccc12)N1CCCc2ccccc21 | -5 | -1 | 0 | -5 | 0 | 4083
O=C(O)c1oc2ccccc2c1-n1cccc1 | -5 | -2 | -2 | 2 | -4 | 16703*
CCOc1cc(/C=C2\COc3ccccc3C2=O)cc(Br)c1OCC(=O)N(C)C | 6 | -11 | -3 | 65* | -1 | 6952
COCCN(CCOC)C(=O)Nc1ccc(Cl)cc1 | -1 | -2 | 0 | 10 | -1 | 4911
CNc1ncnc2c1ncn2[C@H]1CN(Cc2ccco2)C[C@@H](CO)O1 | x | 1 | 0 | x | 3 | 3680
CCOC(=O)c1c(C)oc2cc(Br)c(OC)cc12 | -4 | -4 | -3 | -1 | -1 | 25149*
COc1ccc(C(=O)c2ccc(Br)cc2)cc1 | 4 | 2 | 2 | 0 | 0 | 20227*
CCCCOC(=O)C1=C(C)Nc2ncnn2C1c1ccc(OC)c(OC)c1 (stereo unspecified) | 0 | -9 | u | -5 | -1 | 21510*
CNC(=O)C1=NCCCc2cc(OC)c(OC)cc21 | 2 | -1 | u | -7 | 0 | 20275*
O=C1CC2(CCN(C(=O)C3CC(=O)N(c4ccccc4)C3)CC2)Oc2ccccc21 (stereo unspecified) | x | 16 | 11 | 5 | 4 | u
COc1ccccc1NC(=O)c1cc(S(=O)(=O)N2CCc3ccccc32)ccc1F | -5 | 2 | 1 | 13 | 0 | 5319
O=C(CN1CCOCC1)Nc1ccc(Cl)cc1 | -3 | u | 2 | -5 | -4 | 3809
COc1ccc(C(=O)n2cnc3ccccc32)cc1 | -3 | 2 | -2 | 4 | -5 | 3741
CCOC(=O)CN(C(=O)CSc1nnc(CNc2ccc(C)cc2C)o1)c1ccccc1 | -1 | 1 | 1 | -4 | -15 | 21560*
COC(=O)c1cc(NC(=O)CCc2c(C)nc3ncnn3c2C)cc(C(=O)OC)c1 | 2 | -6 | -4 | 0 | 0 | 17830*
COc1cc(C(C)=O)ccc1OCC(O)CNCC1(N2CCCCC2)CCCCC1 (stereo unspecified) | -3 | -17 | -1 | -6 | -13 | 5883
COC(=O)Nc1ccc(Oc2ccccc2)cc1 | 2 | -5 | -6 | 2 | 1 | 21537*
CCOC(=O)c1cnn(CCOC(=O)c2ccccc2F)c1NC(=O)c1ccccc1F | 2 | -39 | -7 | -2 | -12 | 6708
COc1ccc(CCNC(=O)CSc2nnc(Cn3c(=O)sc4ccccc43)n2C)cc1OC | 0 | -2 | u | x | 0 | 24341*
COc1ccc(N(CC(=O)NCc2cccc(OC)c2)S(=O)(=O)c2c(C)noc2C)cc1 | -3 | 0 | 0 | 2 | -2 | 20088*
Cc1cccc(C(=O)Nc2cc(OCc3cccc(F)c3)c(Cl)cc2Cl)c1 | 0 | 1 | u | -1 | 0 | 19656*
COc1cccc(NC(=O)CN(C)CC(=O)Nc2ccc(C)c([N+](=O)[O-])c2)c1 | -3 | u | 2 | -5 | -2 | 4123
Cn1c(=O)c2c(nc(NCc3ccco3)n2Cc2ccc(Cl)cc2Cl)n(C)c1=O | 4 | -7 | -4 | 3 | -4 | 24075*
O=C(O)c1ccccc1OCCN1CCCC1=O | 1 | 10 | 2 | 9 | 7 | 3680
